Here are results for eight molecules from the supplement of paper PMC10105736.

Test in all cases: MAPPIT interaction score (arbitrary units); higher = stronger binary interaction signal, active = hit call of the paper
One assay deals with MESK2. To be noted: MAPPIT configuration: N-N; pair source set: DPIM.
A further assay has as its target Lmpt. To be noted: MAPPIT configuration: N-N; pair source set: Curagen_low_conf.
The target in another assay is Pen. To be noted: MAPPIT configuration: N-N; pair source set: Finley_Y2H.
The target of a further assay is lwr. As to conditions: MAPPIT configuration: N-N; pair source set: screen_1.
A further assay has as its target Lcp1. To be noted: MAPPIT configuration: N-N; pair source set: DPIM.
The target in another assay is Mettl14. To be noted: MAPPIT configuration: N-N; pair source set: DPIM.
In another assay the target is Rnmt. To be noted: MAPPIT configuration: N-N; pair source set: DPIM.
The next assay addresses Mkk4. To be noted: MAPPIT configuration: N-N; pair source set: DPIM.
In the next assay the target is Orai. As to conditions: MAPPIT configuration: N-N; pair source set: DPIM.
The target in the next assay is MED8.
A further assay has as its target Lac. As to conditions: pair source set: Lit-BM-16.
The next assay has as its target MAPk-Ak2. As to conditions: MAPPIT configuration: N-N; pair source set: Curagen_high_conf.

A number with no mark means an inactive call.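 How the source made its calls: active = MAPPIT score above the 99th percentile of random reference set scores in the same batch; inactive = at or below it.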
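Further: HEK293T cells with Epo stimulation, STAT-responsive firefly luciferase reporter, fold induction versus unstimulated cells divided by the larger fold induction of two negative controls lacking either bait or prey.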

B1: SdhB (protein)
chain: MLATEARQILSRVGSLVARNQMRAISNGTAQLEQQAQPKEAQEPQIKKFEIYRWNPDNAGEKPYMQTYEVDLRECGPMVLDALIKIKNEMDPTLTFRRSCREGICGSCAMNIGGTNTLACISKIDINTSKSLKVYPLPHMYVVRDLVPDMNNFYEQYRNIQPWLQRKNEAGEKKGKAQYLQSVEDRSKLDGLYECILCACCSTSCPSYWWNAEKYLGPAVLMQAYRWIIDSRDENSAERLNKLKDPFSVYRCHTIMNCTRTCPKGLNPGRAIAEIKKLLSGLASKPAPKLETAALHK
In the case of B1, in the assay with MESK2, the MAPPIT interaction score was 0.135.

B2: prod (protein)
chain: MEKVEAVTVSNVDPYRRILNKVVSQLLLDKGAGQASNHSLETLTQMLQALIWEIGNSAHNYCELSGRTMPTVGDVSLALINMGISISNLDPYMRKETHVPIPLPPQQTQQRPLSLLQAGIKAPHPHYVPSYFPPMPDPHAYIRTPTHKQPVTEYEAIREKAACQKRDIEKALTKFLCKTTETNNLFPTEDNMFPLIACKPAFPPYAAALNPTDQVFDFEELEYHYLVANRTEDEPSKDDGEEGDSENEEMDGDKSKEEKPELDIKPNSNTNKAILENPNIDNPYLRAATLPKRSKNCPTPGTMPSRSLATTAPTIRTPSTLEITKTNL
As to B2, the MAPPIT interaction score was 2.19 in the assay with Lmpt, 0.326 with Pen and -0.147 with lwr.

B3: B52 (protein)
chain: MVGSRVYVGGLPYGVRERDLERFFKGYGRTRDILIKNGYGFVEFEDYRDADDAVYELNGKELLGERVVVEPARGTARGSNRDRYDDRYGGRRGGGGGRYNEKNKNSRSSSRYGPPLRTEYRLIVENLSSRVSWQDLKDYMRQAGEVTYADAHKQRRNEGVVEFASLSDMKTAIEKLDDTELNGRRIHLVEDRRGGRSGGGGGSGRGRSRSSSSRSRSRSRRRSRSRRSSHSRSKSRSRSKSRGGRSKSKSPVKSRSRSRSRSNKSRDVSKSKSKSHSRTRSRSPKRERDSRSRSRSVSKRESRSRSRSKSIHRDSRSRPPTVSFKSSFYKFTTMPFFCSDRSASAENKSRSRSRSRSASPKNGNASPDRNNESMDD
Consider B3, for which the MAPPIT interaction score with Lcp1 is -0.142.

B4: Hsp23 (protein)
chain: MANIPLLLSLADDLGRMSMVPFYEPYYCQRQRNPYLALVGPMEQQLRQLEKQVGASSGSSGAVSKIGKDGFQVCMDVSHFKPSELVVKVQDNSVLVEGNHEEREDDHGFITRHFVRRYALPPGYEADKVASTLSSDGVLTIKVPKPPAIEDKGNERIVQIQQVGPAHLNVKENPKEAVEQDNGNDK
B4: the MAPPIT interaction score with Mettl14 was 1.35; with Rnmt, 1.27.

B5: porin (protein)
chain: MAPPSYSDLGKQARDIFSKGYNFGLWKLDLKTKTSSGIEFNTAGHSNQESGKVFGSLETKYKVKDYGLTLTEKWNTDNTLFTEVAVQDQLLEGLKLSLEGNFAPQSGNKNGKFKVAYGHENVKADSDVNIDLKGPLINASAVLGYQGWLAGYQTAFDTQQSKLTTNNFALGYTTKDFVLHTAVNDGQEFSGSIFQRTSDKLDVGVQLSWASGTSNTKFAIGAKYQLDDDASVRAKVNNASQVGLGYQQKLRDGVTLTLSTLVDGKNFNAGGHKIGVGLELEA
B5: the figures for the MAPPIT interaction score with Mkk4 and in the assay with Orai were 1.64 and 1.31, respectively.

B6: Trmt112 (protein)
chain: MKLSTYNFLTSVAIKGVKVGFPLKLTINKKEVVESEFNPTFVERILPKLDWSAVYGAAQVAELTEDIPAVQPENIVENELLLQKLHHLLFEIDVLEGQLECPETGRVFPISDGIPNMLLNEDEV
B6: the MAPPIT interaction score was 0.923 with MED8 (MAPPIT configuration: N-C, pair source set: screen_4) and 1.99 with MED8 (MAPPIT configuration: N-N, pair source set: Finley_Y2H).

B7: Lac (protein)
chain: MWRPSISNCVWSTLLLAIFVQQTLAQRTPTISYITQEQIKDIGGTVEFDCSVQYAKEYNVLFLKTDSDPVFLSTGSTLVIKDSRFSLRYDPNSSTYKLQIKDIQETDAGTYTCQVVISTVHKVSAEVKLSVRRPPVISDNSTQSVVASEGSEVQMECYASGYPTPTITWRRENNAILPTDSATYVGNTLRIKSVKKEDRGTYYCVADNGVSKGDRRNINVEVEFAPVITVPRPRLGQALQYDMDLECHIEAYPPPAIVWTKDDIQLANNQHYSISHFATADEYTDSTLRVITVEKRQYGDYVCKATNRFGEAEARVNLFETIIPVCPPACGQAYIAGAEDVSATSFALVGILAALLFAR
Turning to B7, the MAPPIT interaction score with Lac (MAPPIT configuration: N-C) was -0.593; with Lac (MAPPIT configuration: N-N), -0.017.

B8: p38b (protein)
chain: MSRKMAKFYKLDINRTEWEIPETYQNLQPVGQGAYGQVCKAVVRGTSTKVAIKKLARPFQSAVHAKRTYRELRLLKHMDHENVIGLLDVFHPGQPADSLDQFQQVYMVTHLMDADLNNIIRTQKLSDDHVQFLVYQILRGLKYIHSAGVIHRDLKPSNIAVNEDCELRILDFGLARPAESEMTGYVATRWYRAPEIMLNWMHYNQTADIWSVGCIMAELLTGRTLFPGTDHIHQLNLIMEVLGTPADEFMSRISSESARNYIRSLPVMPRRNFRDIFRGANPLAIDLLEKMLELDADKRITAEQALAHPYMEKYHDPTDEQTAALYDQSFEENELPVEKWREMVFSEVTAFKPTAAFAELLPKEQ
For B8, in the assay with MAPk-Ak2, the MAPPIT interaction score is 1.93.
